# Bioassay records from PubChem BioAssay.
# HEK293 tox: cytotoxic compounds in HEK 293 cells | HEK 293 viability, ATP luminescence (CellTiter-Glo), 48-72 h | Potency, µM (highest dose often 115 µM), inactives show at the highest dose activity change, negative = cytotoxicity, hits mostly inhibitors | actives 6.6% (n = 94,000) | AID 1345083; also: nearly all actives have a fitted effect of over 60% in size
#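 Read-out: CellTiter-Glo ATP luminescence. Cells: HEK 293, 250 cells/well. Exposure: 48 or 72 hr, 37 degree Celsius.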
# GPT2 inh: blocks human glutamate pyruvate transaminase 2; Recombinant GPT2, coupled pyruvate oxidase/HRP Amplex Red fluorescence; Potency, µM (series often up to 57.7 µM), for the others: at the highest dose activity change, negative = inhibition, actives largely listed as inhibitors; actives 0.25% (n = 100,000); also: nearly all actives have a fitted effect of over 60% in size
#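 Recombinant GPT2 (10ng/uL) with 250uM a-KG and 2mM L-alanine, 30 min at room temperature, in HEPES pH 7.5 buffer. Pyruvate detected by pyruvate oxidase/HRP/Amplex Red fluorescence after 30 min in the dark; AOA (50uM) as positive control.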
# NIH3T3 tox: kills NIH 3T3 cells | AID 1345082 | actives 4.3% (n = 94,000) | Potency, µM (titrated, usually from 96.7 µM), inactives show at the top dose activity change, negative = cytotoxicity, actives largely listed as inhibitors | NIH 3T3 viability, CellTiter-Glo ATP luminescence, 48-72 h; also: nearly all actives have a fitted effect of over 55% in size
#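 Cells were seeded at 400 per well, treated with pin-transferred compound, and kept 48 or 72 hr at 37 °C before CellTiter-Glo addition and luminescence imaging of cellular ATP.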
# FLuc inh: inhibitors of firefly (Photinus pyralis) luciferase; Potency, µM (doses to about 115 µM), most hits filed as inhibitors; purified P. pyralis luciferase, luminescence, biochemical; AID 1347043; actives 2.5% (n = 76,000); also: nearly all actives have a fitted effect of over 65% in size
# Target sequence (P08659 whole entry, looked up): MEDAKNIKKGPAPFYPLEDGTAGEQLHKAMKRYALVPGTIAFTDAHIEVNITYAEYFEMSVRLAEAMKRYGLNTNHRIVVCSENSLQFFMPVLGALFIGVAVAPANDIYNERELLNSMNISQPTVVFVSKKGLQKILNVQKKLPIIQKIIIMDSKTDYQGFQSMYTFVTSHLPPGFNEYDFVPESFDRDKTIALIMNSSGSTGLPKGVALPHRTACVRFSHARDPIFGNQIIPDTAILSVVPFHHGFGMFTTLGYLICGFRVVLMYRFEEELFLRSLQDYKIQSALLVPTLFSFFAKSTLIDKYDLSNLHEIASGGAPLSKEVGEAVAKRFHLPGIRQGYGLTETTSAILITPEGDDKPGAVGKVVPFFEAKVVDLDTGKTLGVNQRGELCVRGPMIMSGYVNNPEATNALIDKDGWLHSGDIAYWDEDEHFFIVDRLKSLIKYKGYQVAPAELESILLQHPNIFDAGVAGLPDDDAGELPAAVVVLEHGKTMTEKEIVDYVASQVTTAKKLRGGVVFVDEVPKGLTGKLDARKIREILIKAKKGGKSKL
#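 FLuc 10nM, D-luciferin 10uM, ATP 10uM, Mg acetate 10mM, Tris acetate pH 7.5, Tween/BSA; cpd qHTS; enzyme added last; CCD luminescence.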
# hNpr1 antagonist: antagonists of human natriuretic peptide receptor Npr1; P16066; HEK293 hNpr1 GloSensor cGMP, ANP-stimulated luminescence; Potency, µM (top dose mostly 46.3 µM), for the others: top-dose activity change, negative = inhibition, actives largely listed as inhibitors; actives 1.6% (n = 76,000); calls by dose curve; also: nearly all actives have a fitted effect of over 60% in size
#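 HEK293 cells stably expressing human Npr1 and cGMP GloSensor pGS-40F, loaded 2 h with 2% GloSensor reagent, given compound 30 min at room temperature. Luminescence read before and 20 min after 0.1 nM hNppA.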
# Active calls of the source: *; i = inactive; ? = inconclusive; nt = no result shown; [ ] = dose if it differs, or a comment. An excerpt weighted towards active compounds, which were near 10% of everything screened. Unless noted, calls follow the shape of the dose curve; as a rule, active = well fitted curve in the direction sought with a large enough effect; inconclusive = small, poorly fitted or top-dose-only effect, or another doubt; inactive = no such curve, though single readings can be large; an effect the other way counts as inactive or inconclusive. % is scaled to controls: 0 for no effect and ±100 for the full control effect; potency is read from the fitted curve at half-maximal effect.
SMILES,HEK293 tox,GPT2 inh,NIH3T3 tox,FLuc inh,hNpr1 antagonist
O=C(NCCc1ccc(Cl)cc1)c1ccc2nnc(Cc3ccc(Cl)cc3)n2c1,28.2µM*,i,28.2µM*,nt,nt
CCN1c2cc(C(=O)NCc3ccc(C(C)C)cc3)ccc2C(=O)N2CCCCCC21 (stereo not given),?,-8.5%,?,i,-2.5%
Cc1noc(C)c1-c1cc2c(cc(C)n2C)c(N2CCN(Cc3ccccc3)CC2)n1,?,-0.7%[88.5 µM],44.7µM*,i,-0.5%[70.6 µM]
Cc1cc(C)c(CNC(=O)c2cc(-c3ccccc3O)cc3c2OCCN3C(C)C)c(=O)[nH]1,?,?,?,i,-12.0%
O=c1cc(-c2ccncc2)oc2c(-c3cccc4[nH]ccc34)nccc12,25.1µM*,1.0%[88.5 µM],?,i,-2.4%[70.6 µM]
Cc1nn(-c2ccccc2)c2c1C(C)N(C1CCN(C(=O)c3ccc(F)cc3)C1)C2=O (stereo not given),44.7µM*,nt,?,nt,nt
C[S+](=O)([O-])c1ccc(-c2ncc3c(n2)OCCN(c2ccccc2)C3=O)cc1,?,i,?,?,3.3%[70.6 µM]
COc1ccc(CN2CCC(N3Cc4cnc(C)n4C3=O)CC2)cc1,?,-3.0%[88.5 µM],-17.8%[138 µM],i,0.0%[70.6 µM]
Cc1ccc(NC(=O)c2ccc3c(c2)N(C)C2CCCCCN2C3=O)cc1C (stereo not given),44.7µM*,2.3%,?,?,?
Cc1noc(C)c1-c1cc2c(cc(C)n2C)c(-c2cccc([S+](C)(=O)[O-])c2)n1,?,2.7%[88.5 µM],14.1µM*,i,-17.0%[70.6 µM]
COC(=O)[C@@H]1Cc2c([nH]c3ccccc23)[C@H]2C[C@@H](NCCNC(C)=O)C[C@@H](c3ccc(-c4ccccc4)cc3)N21,39.8µM*,-8.0%,?,i,1.1%
Cn1cc(CN2C[C@@H]3C[C@H](C2)c2ccc(NS(=O)(=O)c4cccc(F)c4)c(=O)n2C3)c2ccccc21,31.6µM*,i,12.6µM*,i,-23.4%
O=S(=O)(Nc1cccn2nc(C3CC3)nc12)c1cccnc1,-13.0%,?,-21.2%,i,6.8%
CCCC(=O)N1CCc2cn(C)c3cccc(c23)C1,1.8%,i,-5.3%,i,-3.4%
COc1ccc(-c2cn3cc(C(=O)N(C)C)nc3s2)cc1,?,-8.9%[88.5 µM],89.1µM*,nt,nt
Cc1cccc(S(=O)(=O)N(C)CC2CCOCC2)c1,-5.9%,i,-8.3%,i,-11.0%
O=C(NCc1cccnc1)C1CCc2nnc(C3CCN([S+](=O)([O-])c4ccccc4Cl)CC3)n21 (stereo not given),-18.8%,-4.5%,-18.1%,nt,nt
CCNC(=O)N[C@H]1[C@H](O)[C@@H](N2CCC(Cc3ccccc3)CC2)[C@@H]2OC[C@H]1O2,-16.1%[172 µM],-21.7%[88.5 µM],-24.9%[174 µM],i,-3.9%[70.6 µM]
Cn1ncc2c(C(=O)NC3CC3)cc(-c3ccc(Cl)cc3)nc21,?,?,79.4µM*,nt,nt
O=C(C1CC1)N1CCN(c2nccc(Nc3ccccc3Cl)n2)CC1,?,-3.4%,22.4µM*,nt,nt
Cc1ccc(C(=O)N2CCC(Cc3nc(-c4cnccn4)no3)CC2)cc1,?,i,?,i,-14.1%
Cc1ccccc1C(=O)NC1CCCN(c2ccc3nnc(C4CC4)n3n2)C1 (stereo not given),?,nt,-25.0%,nt,nt
COc1ccc(-c2nnc3n2CCN(C(=O)c2cccc(Cl)c2)C3)cc1,-8.7%,-1.5%,-2.7%,i,3.7%
CN1CCC(Cn2ccc3c(N4CCOCC4)nc(-c4cccc(N5CCOCC5)c4)cc32)CC1,?,1.3%,31.6µM*,i,-1.0%
CCOc1ccccc1C(=O)NC1CCCN(c2cc(-c3ccc(Cl)cc3)[nH]n2)C1 (stereo not given),20µM*,i,15.8µM*,?,-15.9%
SMILES,HEK293 tox,GPT2 inh,NIH3T3 tox,FLuc inh,hNpr1 antagonist
COc1cccc(-c2ccccc2NC(=O)C2CCN(CC=C(C)C)CC2)c1,?,-16.5%,20µM*,i,4.4%
COc1ccc([C@H]2C[C@@H](O)[C@@H](O)[C@@H]2NCc2cccc(C#N)c2)cc1,-24.3%[172 µM],-21.5%[88.5 µM],89.1µM*,i,-2.6%[70.6 µM]
O=C(CC1CCCCC1)N1CCCC(c2noc(COc3ccccc3)n2)C1 (stereo not given),?,3.1%,39.8µM*,i,?
O=C(NC1CCCC1)N1CC(Oc2ccccc2-c2nc(-c3ccccc3)no2)C1,?,i,31.6µM*,i,-17.8%
O=C(NCC(F)(F)F)C1CCCN1Cc1ccc(-c2cncnc2)cc1 (stereo not given),-2.0%,i,-4.2%,nt,nt
Cc1nc(C)c(CC(=O)N(Cc2ccccc2)Cc2scnc2C)s1,-17.4%,0.0%,?,i,-1.1%
COc1cccc(-c2cccc(C(=O)N3CCN(C(=O)c4ccc(F)cc4)CC3)c2)c1,28.2µM*,4.2%,?,nt,nt
CC(C)(Oc1nn(Cc2cccc(Cl)c2)c2ccccc12)C(=O)NCCN1CCOCC1,50.1µM*,1.4%,?,i,-20.7%
C[C@@H]1CNC[C@H]1c1nc(-c2ccncc2)no1,7.9%,i,i,i,-1.5%
CCOc1ccccc1C(=O)NC1CCN(c2cc(-c3ccc(OC)cc3)[nH]n2)CC1,?,i,35.5µM*,i,-18.9%
Cc1ccc(S(=O)(=O)N2CCCC(CCC(=O)N3CCc4ccccc4C3)C2)cc1 (stereo not given),?,2.8%,?,i,?
O=C(c1nnc(COc2ccc(OC(F)(F)F)cc2)n1-c1ccccc1)N1CCC[C@@H]1C(c1ccccc1)c1ccccc1,?,-3.8%,4.47µM*,i,3.6%
O=C(NCc1ccc(F)cc1)c1cc2n(n1)CC(c1ccc3c(c1)OCO3)OC2 (stereo not given),?,?,?,i,0.0%
Cc1nc(C2(C)CCN(C(=O)c3cc(C)n(Cc4ccc(F)cc4)c3C)CC2)no1,?,i,?,nt,nt
COc1cc(C)c2c(c1C)C[C@H](C(C)C(=O)NCc1cccs1)CC2 (stereo not given in full),?,i,35.5µM*,i,-8.6%[70.6 µM]
